# Data reported in PubChem BioAssay (Tox21).
# Results filed as inconclusive are left out. Where a call stands in place of a potency, no number is given. Values without a mark were called inactive. Active and inactive are the calls of the source. The call rests on the fitted dose curve; in most records, active means well fitted curve in the direction sought with a large enough effect in the repeat runs; inconclusive means weak or mixed curves; inactive means no such curve, though single readings can be large; an effect the other way counts as inactive or inconclusive.
# Key:
# [1] = qHTS assay to identify small molecule agonists of the RXR signaling pathway - cell viability counter screen (AID 1159529); further: nearly all actives have a fitted effect of over 50% in size; further: potency means the concentration at half of the fitted maximal effect; on activity change, negative = cytotoxicity: series mostly up to about 77 µM
# Outline: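 Cell viability is measured by CellTiter-Glo luminescence, 30 min at room temperature, in wells already read for beta-lactamase. Engineered HEK 293T cells (RXR-alpha-UAS-bla) are dosed 16 hr at 37 C. Tetraoctyl ammonium bromide serves as positive control.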
# [2] = qHTS assay to identify small molecule antagonists of the retinoid acid receptor (RAR) signaling pathway - cell viability counter screen (AID 1159551); further: nearly all actives have a fitted effect of over 35% in size
# Outline: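 Viability of C3RL4 cells is quantified from ATP by luminescence after 6 h treatment at 37 C with compounds and 1 uM retinol.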
# [3] = qHTS assay to identify small molecule antagonists of the retinoic acid receptor (RAR) signaling pathway (AID 1159552; further: nearly all actives have a fitted effect of over 50% in size)
# Outline: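 Quantitative HTS in C3RL4 RARE-luciferase reporter cells. Compounds were added with 1 uM (final) retinol; luminescence was read after 6 hr.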
# [4] = qHTS assay to identify small molecule agonists of the retinoic acid receptor (RAR) signaling pathway (AID 1159553)
# Outline: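 Compounds dissolved in DMSO were pinned onto C3RL4 cells seeded the previous day, and plates were held 6 hr at 37 C. RARE-driven luciferase output was then read by luminescence.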
smiles,measurement,setting,value
NCC(=O)O,"activity change, negative = cytotoxicity",[1],4.74% [at 15.8 µM]
same,"activity change, negative = cytotoxicity",[2],-0.228% [at 19 µM]
same,"activity, negative = inhibition",[3],0.472% [at 19 µM]
same,Potency,[4],inactive
O=C1C(O)=C(O)C(=O)C(O)=C1O,Potency,[1],inactive
same,Potency,[2],inactive
same,Potency,[3],inactive
same,Potency,[4],inactive
COc1ccc(C(=O)c2ccc(OC)cc2O)c(O)c1,Potency,[1],inactive
same,Potency,[2],inactive
same,Potency,[3],inactive
CCCCCCCCCCCCCCOS(=O)(=O)O,Potency,[1],21.9 µM (active)
same,Potency,[2],inactive
OC(C#CCN1CCCC1)(c1ccccc1)c1ccccc1,Potency,[1],inactive
same,Potency,[2],inactive
same,Potency,[3],inactive
same,Potency,[4],inactive
Cc1cccc(C)c1OCC(=O)N[C@@H](Cc1ccccc1)[C@@H](O)C[C@H](Cc1ccccc1)NC(=O)[C@H](C(C)C)N1CCCNC1=O,Potency,[1],23.9 µM (active)
same,Potency,[2],inactive
same,Potency,[3],inactive
same,Potency,[4],inactive
C=C1[C@H]2CC[C@@H]3[C@H]2C(C)(C)CCC[C@]13C,Potency,[1],inactive
same,Potency,[2],inactive
same,Potency,[3],inactive
same,Potency,[4],inactive
O=C1c2ccccc2S(=O)(=O)N1CCCCN1CCN(c2ncccn2)CC1,Potency,[1],inactive
same,Potency,[2],inactive
same,Potency,[3],inactive
same,Potency,[4],inactive
C=CCOC(=O)CCC1CCCCC1,Potency,[1],inactive
same,Potency,[2],inactive
COC(C)(C)CCO,Potency,[1],inactive
same,Potency,[2],inactive
same,Potency,[3],inactive
same,Potency,[4],inactive
CCCCc1nc2cccnc2n1Cc1ccc(-c2ccccc2-c2nnn[nH]2)cc1,Potency,[1],inactive
same,Potency,[2],inactive
Cc1[nH]c(C)c(Cl)c(=O)c1Cl,"activity change, negative = cytotoxicity",[1],7.97% [at 15.8 µM]
same,"activity change, negative = cytotoxicity",[2],-2.2% [at 19 µM]
same,"activity, negative = inhibition",[3],3.44% [at 19 µM]
same,Potency,[4],inactive
OCCNCc1ccccc1,Potency,[1],inactive
same,Potency,[2],inactive
same,Potency,[3],inactive
same,Potency,[4],inactive
